Inconclusive results are not listed. Active and inactive are the calls of the source. The calls were made as follows: active = hit-call score of the fitted dose curve at least 0.9, where 1 is the maximum; inconclusive = response in the unintended direction; inactive = score below 0.9.
Target: human Peroxisome Proliferator-activated Receptor delta (PPARd), PPARD (gene 5467) (UniProt Q03181)
Assay: ATG_PPARd_TRANS: Attagene TRANS-FACTORIAL HepG2 Assay for human Peroxisome Proliferator-activated Receptor delta (PPARd) (AID 2283002)
How it was run: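 Read-out is induced reporter mRNA, quantified by RT-PCR with fluorescent labelling and capillary electrophoresis after 24 h dosing. Cells are HepG2 transiently carrying multiple GAL4-UAS reporter units driven by exogenous NR-GAL4 chimeras; DMSO serves as baseline.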

Chain of human Peroxisome Proliferator-activated Receptor delta (PPARd), PPARD (gene 5467) (Q03181 whole entry, looked up): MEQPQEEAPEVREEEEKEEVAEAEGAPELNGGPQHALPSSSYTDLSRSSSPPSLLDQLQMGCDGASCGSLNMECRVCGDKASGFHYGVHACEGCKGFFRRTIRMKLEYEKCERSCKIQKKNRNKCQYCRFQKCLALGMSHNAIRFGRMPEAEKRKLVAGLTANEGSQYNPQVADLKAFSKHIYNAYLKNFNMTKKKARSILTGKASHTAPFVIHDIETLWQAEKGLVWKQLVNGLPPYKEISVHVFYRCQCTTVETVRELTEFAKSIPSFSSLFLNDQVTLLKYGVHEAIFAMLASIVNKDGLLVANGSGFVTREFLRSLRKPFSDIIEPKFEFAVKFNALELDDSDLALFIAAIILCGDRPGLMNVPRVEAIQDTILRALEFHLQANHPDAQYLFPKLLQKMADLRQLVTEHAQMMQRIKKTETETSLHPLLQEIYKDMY

outcome, inactive:
Cc1cc(C(C)(C)C)c(O)c(C(C)(C)C)c1
CCOC=O
C=C(c1ccc(C(=O)O)cc1)c1cc2c(cc1C)C(C)(C)CCC2(C)C
CCOC=C(C(=O)OCC)C(=O)OCC
Nc1cc(Cl)c(-c2cc(Cl)c(N)cc2Cl)cc1Cl
CCC(=O)O
CNNCc1ccc(C(=O)NC(C)C)cc1
CCO[Si](CCC1CCC2OC2C1)(OCC)OCC (configuration not stated)
O=S(=O)(c1ccc(OCc2ccccc2)cc1)c1ccccc1O
CCO[Si](C)(C)OCC
O=c1cc(-c2ccccc2)oc2ccc3ccccc3c12
O=C(c1cc(O)c(O)c(O)c1)c1ccc(O)c(O)c1O
CCc1ccccc1O
CCC(=O)C=Cc1ccc(OC)cc1
O=CC(F)(F)C(F)(F)C(F)(F)F
CCCCCC(C)OC(=O)COc1ccc(Cl)c2cccnc12 (configuration not stated)
O=C(OC(=O)C(F)(F)C(F)(F)F)C(F)(F)C(F)(F)F
OCC1CCC(CO)CC1 (configuration not stated)
CCc1cccc(CC)c1N(COC)C(=O)CS(=O)(=O)O
Cc1ccccc1OCC(=O)O
CCC1CO1 (configuration not stated)
O=C1Cc2ccccc2N1c1c(Cl)cccc1Cl
O=C(Nc1ccc(Cl)c(Cl)c1)c1cc(Cl)cc(Cl)c1O
CCCCCCc1ccc(N)cc1
FC(F)(F)C1(F)C(F)(F)C(F)(F)C(F)(F)C(F)(C(F)(F)F)C1(F)F (configuration not stated)
CC1CCC(C(=O)O)CC1 (configuration not stated)
CCCCCCOC(=O)c1ccc(O)cc1
CCCCCCCCCCCC[N+](C)(C)CCCCCCCCCCCC
CCCCCCC(C)(C)C(=O)O
COC(=O)C(F)(F)C(F)(F)C(F)(F)F
CCCCc1ccc2ccccc2c1S(=O)(=O)O
C=CC(=O)OCCC(F)(F)C(F)(F)C(F)(F)C(F)(F)C(F)(F)C(F)(F)F
O=C(Nc1cccc([N+](=O)[O-])c1)c1cc2ccccc2cc1O
Cc1cncc(C)c1
Cc1cc(=O)oc2cc(O)ccc12
CCCCCCCCCCCC[N+](C)(C)Cc1ccccc1
NNc1nc(-c2ccc([N+](=O)[O-])cc2)cs1
